These results are taken from the antibiotic and cytotoxicity screens of Wong et al. (2023).

Out of some 39,000 compounds screened, about 3,300 (8.5%) were called active. The sample holds actives, similar compounds and a random draw of the others, so the mix is not that of the screen.

In this experiment the test system is HepG2. The experiment in a line: cytotoxicity call (relative viability < 0.9). The note with it: 10 µM.
As for `CN(C)CCCCNC(=O)[C@@H]1C[C@@H]2C(=O)N[C@@H](CCCCN(C)C)C(=O)N2[C@@H]1c1cccc(OCCO)c1`, the cytotoxicity call is “inactive”.

As for `COc1ccccc1CNC(=O)C[C@@H]1C[C@H]2c3cc(NC(=O)C4CCOCC4)ccc3O[C@H]2[C@H](CO)O1`, the cytotoxicity call was “inactive”.

For the compound `C[C@@H]1CN([C@@H](C)CO)C(=O)Cc2cc(NC(=O)Nc3cccc4ccccc34)ccc2O[C@H]1CN(C)S(=O)(=O)c1ccc(Cl)cc1`, the cytotoxicity call is “inactive”.

Regarding `Cc1ccc(S(=O)(=O)N(C)C[C@@H]2OCCCC[C@@H](C)Oc3ccc(NC(=O)Nc4ccc(C(F)(F)F)cc4)cc3C(=O)N([C@@H](C)CO)C[C@@H]2C)cc1`, the cytotoxicity call is “inactive”.

As to `C[C@@H]1CCCCO[C@H](CN(C)CC2CCCCC2)[C@@H](C)CN([C@H](C)CO)C(=O)c2cc(NC(=O)Nc3ccccc3)ccc2O1`, the cytotoxicity call was “inactive”.

For the compound `C[C@@H]1CN([C@H](C)CO)C(=O)c2cc(NC(=O)Nc3ccc(C(F)(F)F)cc3)ccc2O[C@@H](C)CCCCO[C@@H]1CN(C)S(=O)(=O)c1ccc(F)cc1`, the cytotoxicity call is “inactive”.

For the compound `C[C@H](CO)N1C[C@H](C)[C@H](CN(C)Cc2ccc3c(c2)OCCN3C)OCc2ccccc2-c2c(n(C)c3ccccc23)C1=O`, the cytotoxicity call was “inactive”.

`C[C@@H]1CN([C@H](C)CO)S(=O)(=O)c2ccc(C3=CCCCC3)cc2O[C@H]1CN(C)Cc1cncnc1`: the cytotoxicity call was “inactive”.

With `COc1ccc(CN(C)C[C@@H]2Oc3ccc(NS(=O)(=O)c4cn(C)cn4)cc3C(=O)N([C@@H](C)CO)C[C@@H]2C)cc1`, the cytotoxicity call is “inactive”.

For `COc1ccc(S(=O)(=O)N(C)C[C@H]2OCc3cn(nn3)CCCC(=O)N([C@H](C)CO)C[C@@H]2C)cc1`, the cytotoxicity call is “inactive”.

With `C[C@@H]1CN([C@H](C)CO)C(=O)c2cc(NC(=O)Nc3ccccc3)ccc2O[C@H]1CN(C)Cc1ccc(Oc2ccccc2)cc1`, the cytotoxicity call was “active”.

On to `Cc1sccc1-c1csc(N)n1`, for which the cytotoxicity call was “inactive”.

As to `COc1ccc([Si](C)(C)[C@H]2[C@H](CCO)O[C@@]3(C(=O)N(Cc4cccc(N5C(=O)c6ccccc6Oc6ccccc65)c4)c4ccccc43)[C@@H]2C)cc1`, the cytotoxicity call was “active”.

With `C[C@@H]1CN([C@H](C)CO)C(=O)c2cc(NC(=O)CCCCCC(=O)Nc3ccccc3N)ccc2O[C@@H]1CN(C)Cc1ccccc1`, the cytotoxicity call was “inactive”.

As for `NCCCC[C@@H]1NC(=O)[C@H]2C[C@@H](C(=O)NCc3ccc(F)cc3)[C@@H](c3cccc(OCCO)c3)N2C1=O`, the cytotoxicity call was “inactive”.

`Cc1ccc(S(=O)(=O)Nc2cccc3c2O[C@@H](CN(C)CC2CC2)[C@@H](C)CN([C@@H](C)CO)C3=O)cc1`: the cytotoxicity call was “inactive”.

Take `CCOC(=O)c1c[nH][nH]c1=O`: the cytotoxicity call was “inactive”.

Consider `C[C@@H]1CCCCO[C@H](CN(C)S(=O)(=O)c2ccc(Cl)cc2)[C@@H](C)CN([C@H](C)CO)C(=O)c2cc(NS(=O)(=O)c3cccs3)ccc2O1`, for which the cytotoxicity call was “inactive”.

In the case of `C[C@H](NC(=O)C[C@@H]1C[C@@H]2c3cc(NC(=O)Nc4ccc(C(F)(F)F)cc4)ccc3O[C@@H]2[C@@H](CO)O1)c1ccccc1`, the cytotoxicity call is “active”.

Take `O=C1CN(S(=O)(=O)Cc2ccccc2)C[C@H]2[C@H](c3ccc(C#Cc4ccc(F)cc4)cc3)[C@@H](CO)N12`: the cytotoxicity call is “inactive”.

As for `O=C1O[C@H](c2ccccc2)[C@H](c2ccccc2)N2[C@H]1[C@@H](C(=O)Nc1nc3ccccc3s1)[C@]1(C(=O)Nc3ccc(C#CCCO)cc31)[C@H]2c1ccc(OCCO)cc1`, the cytotoxicity call is “inactive”.

As for `CO[C@@H]1CN(C)C(=O)c2cc(NC(=O)NC3CCCCC3)ccc2OC[C@@H](C)N(CCc2ccccc2)C[C@@H]1C`, the cytotoxicity call is “inactive”.

Take `C[C@@H]1CN([C@H](C)CO)C(=O)CCCn2nncc2CO[C@@H]1CN(C)S(=O)(=O)c1ccc(Cl)cc1`: the cytotoxicity call was “inactive”.

In the case of `C[C@@H]1CN([C@H](C)CO)C(=O)c2cc(C#Cc3ccncc3)cnc2O[C@H]1CN(C)S(=O)(=O)c1ccccc1F`, the cytotoxicity call was “inactive”.

As to `C[C@H]([C@H](C)N1CC(=O)NC(=O)C1)N1CC(=O)NC(=O)C1`, the cytotoxicity call is “inactive”.

Take `COCCOC(=O)N1C(=O)[C@@]2(c3cc(C#CCC(C(=O)OC)C(=O)OC)ccc31)[C@H](C(=O)N1CCCCCCC1)[C@H]1C(=O)O[C@H](c3ccccc3)[C@H](c3ccccc3)N1[C@@H]2c1ccc(OCCO)cc1`: the cytotoxicity call is “inactive”.

On to `COc1ccc(NC(=O)N(C)C[C@@H]2OCCCC[C@@H](C)Oc3ccc(NC(=O)NC(C)C)cc3C(=O)N([C@H](C)CO)C[C@H]2C)cc1`, for which the cytotoxicity call is “inactive”.

Take `C[C@@H]1CCCCO[C@H](CN(C)CC2CCCCC2)[C@H](C)CN([C@@H](C)CO)C(=O)c2cc(NS(=O)(=O)c3ccc(Cl)cc3)ccc2O1`: the cytotoxicity call is “active”.

In the case of `COc1ccc(S(=O)(=O)Nc2cccc3c2O[C@@H](CN(C)Cc2ccncc2)[C@@H](C)CN([C@H](C)CO)C3=O)cc1`, the cytotoxicity call was “inactive”.

Regarding `C[C@@H]1CCCCO[C@@H](CN(C)C(=O)Nc2ccc(C(F)(F)F)cc2)[C@H](C)CN([C@H](C)CO)C(=O)c2cc(NS(=O)(=O)c3cccs3)ccc2O1`, the cytotoxicity call was “active”.

Regarding `COc1ccc(NC(=O)Nc2ccc3c(c2)C(=O)N([C@@H](C)CO)C[C@@H](C)[C@@H](CN(C)S(=O)(=O)c2c(C)noc2C)OCCCC[C@@H](C)O3)cc1`, the cytotoxicity call was “inactive”.

`C[C@H](CO)N1C[C@H](C)[C@@H](CN(C)C(=O)Nc2ccc(C(F)(F)F)cc2)Oc2ccc(NC(=O)CCCCCC(=O)Nc3ccccc3N)cc2C1=O`: the cytotoxicity call is “inactive”.

Consider `Cc1ccc(=O)[nH]n1`, for which the cytotoxicity call is “inactive”.

Take `COC(=O)C[C@@H]1CC[C@@H]2[C@H](COC[C@@H](O)CN2S(=O)(=O)c2cn(C)cn2)O1`: the cytotoxicity call was “inactive”.

Consider `C[C@@H]1CN([C@@H](C)CO)C(=O)c2cc(NS(=O)(=O)c3ccc(F)cc3)ccc2O[C@@H](C)CCCCO[C@@H]1CN(C)Cc1ccc(C(F)(F)F)cc1`, for which the cytotoxicity call was “inactive”.

Take `CCC1OC(=O)C(C)C(OC2CC(C)(OC)C(O)C(C)O2)C(C)C(OC2OC(C)CC(N(C)C)C2O)C(C)(O)CC(C)C(=O)C(C)C(O)C1(C)O` (stereo unspecified): the cytotoxicity call is “inactive”.

Regarding `COc1ccc(S(=O)(=O)Nc2ccc3c(c2)C(=O)N([C@@H](C)CO)C[C@@H](C)[C@H](CN(C)S(=O)(=O)c2cn(C)cn2)OCCCC[C@@H](C)O3)cc1`, the cytotoxicity call was “inactive”.

In the case of `NC[C@H]1CN(Cc2ccc(F)cc2)CCO1`, the cytotoxicity call was “inactive”.

Turning to `C[C@H](CO)N1C[C@H](C)[C@H](CN(C)Cc2ccc3c(c2)OCO3)Oc2ccc(NC(=O)Nc3ccc(C(F)(F)F)cc3)cc2C1=O`, the cytotoxicity call was “active”.

In the case of `C[C@H]1CN([C@@H](C)CO)C(=O)c2cc(NC(=O)CCC(F)(F)F)ccc2O[C@@H]1CN(C)Cc1ccc(Oc2ccccc2)cc1`, the cytotoxicity call was “inactive”.

Regarding `CN1C(=O)c2cc(NC(=O)Nc3ccccc3F)ccc2OC[C@H]2O[C@@H](CC(=O)NCc3ccc(-c4ccccc4)cc3)CC[C@@H]21`, the cytotoxicity call is “inactive”.

Consider `C[C@@H]1CN([C@@H](C)CO)C(=O)c2cc(NC(=O)CCN3CCOCC3)ccc2O[C@@H]1CN(C)S(=O)(=O)c1ccc(Cl)cc1`, for which the cytotoxicity call is “inactive”.

With `Cc1noc(C)c1NC(=O)Nc1cccc2c1O[C@@H](CN(C)C(=O)Nc1ccc(C(F)(F)F)cc1)[C@@H](C)CN([C@H](C)CO)C2=O`, the cytotoxicity call was “inactive”.

With `C[C@H]1CCCCO[C@H](CN(C)S(=O)(=O)c2ccc(Cl)cc2)[C@@H](C)CN([C@@H](C)CO)C(=O)c2cc(NC(=O)c3ccccc3)ccc2O1`, the cytotoxicity call was “active”.

In the case of `CO[C@@H]1[C@@H](O[C@@H]2O[C@H](C)[C@@H](O[C@H]3C[C@@](C)(O)[C@@H](OC(=O)CC(C)C)[C@H](C)O3)[C@H](N(C)C)[C@H]2O)[C@@H](CC=O)C[C@@H](C)[C@@H](O)/C=C/C=C/CC(C)OC(=O)C[C@H]1OC(C)=O` (stereo partly specified), the cytotoxicity call is “active”.

Regarding `C[C@H](CO)N1C[C@H](C)[C@@H](CN(C)Cc2ccc(C(F)(F)F)cc2)OCCCC[C@H](C)Oc2ccc(NC(=O)Nc3cccc4ccccc34)cc2C1=O`, the cytotoxicity call is “active”.

On to `CC(C)N1CC[C@@H](CNCc2ccc(Oc3ccccc3)cc2)Oc2c(NC(=O)c3ccncc3)cccc2C1=O`, for which the cytotoxicity call was “inactive”.

In the case of `COc1ccc(NC(=O)N(C)C[C@H]2OCCCC[C@H](C)Oc3ccc(NC(=O)Nc4ccccc4)cc3C(=O)N([C@@H](C)CO)C[C@H]2C)cc1`, the cytotoxicity call was “inactive”.

In the case of `COCCOC(=O)N1C(=O)[C@@]2(c3cc(C#CCC(C(=O)OC)C(=O)OC)ccc31)[C@H](C(=O)Nc1nc3ccccc3s1)[C@H]1C(=O)O[C@H](c3ccccc3)[C@H](c3ccccc3)N1[C@@H]2c1ccccc1OCCO`, the cytotoxicity call was “inactive”.

As to `C[C@@H]1CCCCO[C@H](CN(C)S(=O)(=O)c2ccc(Cl)cc2)[C@@H](C)CN([C@H](C)CO)C(=O)c2cc(NS(=O)(=O)c3ccc(Cl)cc3)ccc2O1`, the cytotoxicity call was “inactive”.

Consider `CC1(O)CCC(C(C)(C)O)CC1.O` (stereo unspecified), for which the cytotoxicity call was “inactive”.

`Nc1nc(=O)c2c([nH]1)NC[C@H](CNc1ccc(C(=O)N[C@@H](CCC(=O)O)C(=O)O)cc1)N2C=O`: the cytotoxicity call is “inactive”.

With `CCc1nc2c(C)cc(N3CCN(CC(=O)N4CC(O)C4)CC3)cn2c1N(C)c1nc(-c2ccc(F)cc2)c(C#N)s1`, the cytotoxicity call was “active”.

In the case of `C[C@H]1CN([C@@H](C)CO)C(=O)c2cc(C#Cc3cccnc3)cnc2O[C@@H]1CN(C)Cc1ccc(F)cc1`, the cytotoxicity call was “inactive”.

As for `Cl.NCCCCC(N)C(=O)O` (stereo unspecified), the cytotoxicity call is “inactive”.

Consider `CC(C)NC(=O)Nc1ccc2c(c1)CC(=O)N([C@@H](C)CO)C[C@H](C)[C@@H](CN(C)Cc1ccc(-c3ccccc3)cc1)O2`, for which the cytotoxicity call is “active”.

`C[C@@H]1CN([C@H](C)CO)C(=O)c2cc(NC(=O)Nc3ccc(C(F)(F)F)cc3)ccc2O[C@@H](C)CCCCO[C@@H]1CN(C)S(=O)(=O)c1cccs1`: the cytotoxicity call is “inactive”.

Take `C[C@@H]1CCCCO[C@@H](CN(C)C(=O)Nc2cccc3ccccc23)[C@H](C)CN([C@H](C)CO)C(=O)c2cc(NC(=O)NC3CCCCC3)ccc2O1`: the cytotoxicity call was “inactive”.

As to `Cc1noc(C)c1S(=O)(=O)N(C)C[C@@H]1OCCCC[C@@H](C)Oc2ccc(NC(=O)Nc3cccc4ccccc34)cc2C(=O)N([C@H](C)CO)C[C@@H]1C`, the cytotoxicity call was “inactive”.

With `C[C@@H]1CCCCO[C@@H](CN(C)C(=O)Nc2ccc3c(c2)OCO3)[C@H](C)CN([C@H](C)CO)C(=O)c2cc(NC(=O)c3ccccc3)ccc2O1`, the cytotoxicity call is “inactive”.

Take `C[C@H]1CCCCO[C@H](CN(C)Cc2ccc(C(=O)O)cc2)[C@@H](C)CN([C@@H](C)CO)C(=O)c2cc(NS(=O)(=O)c3ccc(F)cc3)ccc2O1`: the cytotoxicity call was “inactive”.
